Shiga inhibitor: inhibitors of Shiga toxin in Vero cells; Vero cells, Shiga toxin protein synthesis inhibition reporter; inhibition, % at 38.7 µM; actives 9.2% (n = 290,000); in the data active = inhibition mostly above about 28%, no sharp cut-off; inactive = mostly below about 43%; note: 0% is about no effect
Cycloheximide cs: affects cycloheximide protein synthesis inhibition readout, counter-screen | max response, % | actives 12% (n = 300,000) | cell reporter, cycloheximide protein synthesis inhibition counterscreen; in the data active = max response mostly above about 13%, no sharp cut-off; inactive = mostly below about 14%; note: read at 38.3 µM for the half of the compounds with a filed dose; 0% is about no effect
Pf growth 48h: P. falciparum growth inhibition at 48 hours (one generation) | P. falciparum luciferase growth in erythrocytes, 48 h | Potency, µM (top dose mostly 28.7 µM), for the others: at the top dose activity change, negative = inhibition, hits mostly inhibitors | actives 5.9% (n = 310,000); note: potency is the fitted concentration of half-maximal effect; % is set by controls: 0 for no effect and ±100 for the full control effect
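Parasite viability was followed by luminescence of a genomically integrated firefly luciferase. Cultures held 0.1% parasitemia at 2% hematocrit (final), incubated under 5% CO2 at 37 C.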
AMA1-RON2 inh: AMA1-RON2 (P. falciparum) interaction inhibition. actives 0.2% (n = 360,000). Potency, µM (top dose mostly 58.2 µM), for the others: at the highest dose activity change, negative = inhibition, actives largely listed as inhibitors. AlphaScreen AMA1-biotinylated RON2 peptide binding;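 note: potency is the fitted concentration of half-maximal effect; 0% = vehicle wells and -100% = peptide control; nearly all actives have a fitted effect of over 45% in size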
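AMA1 (3D7) with his tag at 25 nM final met compounds first, then biotinylated RON2 peptide at 25 nM; detection used donor plus acceptor beads, 10 µg/mL apiece, read by AlphaScreen after 30 min at room temperature.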
Pf growth 96h: P. falciparum growth inhibition at 96 hours. P. falciparum luciferase reporter growth, 96 h. Potency, µM (series often up to 28.7 µM), without a hit: top-dose activity change, negative = inhibition, usual class: inhibitors. actives 6.9% (n = 320,000). AID 504834; note: potency is the fitted concentration of half-maximal effect; % is set by controls: 0 for no effect and ±100 for the full control effect
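Readout is luminescence from an integrated firefly luciferase in P. falciparum. Red cells, 2% hematocrit and 0.05% parasitemia final, were cultured with compound through two parasite generations (96 hours) at 37 C, 5% CO2.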
HCV inhibitor: blocks hepatitis C virus | Huh7.5.1 HCVcc-Cre infection, luciferase reporter, 44 h | Potency, µM (titrated, usually from 41.8 µM), inactives show at the top dose activity change, negative = inhibition, actives largely listed as inhibitors | actives 3.4% (n = 340,000) | AID 651820; note: potency is the fitted concentration of half-maximal effect; % is set by controls: 0 for no effect and ±100 for the full control effect
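After 44 h co-culture of compound, cells and HCVcc-Cre (~0.5 moi), substrate is added for 15 min at room temperature and luciferase measured over 15 sec. Cells were seeded at 1,000/well and pre-cultured 4 h.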
Active calls of the source: *. Compounds with a hit are over-represented: about 21% of the library has one in this group of screens. Unless noted, calls come from the whole dose curve; as a rule, active = well fitted curve in the direction sought with a large enough effect; inconclusive = small, poorly fitted or top-dose-only effect, or another doubt; inactive = no such curve, though single readings can be large; an effect the other way counts as inactive or inconclusive.

O=[N+]([O-])c1ccc2oc(C3CCCCC3)nc2c1 was read as Shiga inhibitor 76.2*, Cycloheximide cs 28.7*, Pf growth 48h 107.2%, AMA1-RON2 inh -10.2%, Pf growth 96h 36.0% and HCV inhibitor 12.9%.
Screening CC1CCN(CCCCOc2ccc(Cl)cc2)CC1 returned Shiga inhibitor -6.4, Cycloheximide cs -1.8, AMA1-RON2 inh -11.2%, Pf growth 96h 6.3% and HCV inhibitor inconclusive.
Cc1cc(NC(=O)CSc2cn(CC(=O)N(C(C)C)C(C)C)c3ccccc23)no1 was read as Shiga inhibitor -6.8, Cycloheximide cs 7.6, Pf growth 48h 0.0%, AMA1-RON2 inh -3.0%, Pf growth 96h inconclusive and HCV inhibitor inconclusive.
`CCC(=O)Nc1ccc(NC(=O)c2cc3ccccc3o2)c(OC)c1` gave Shiga inhibitor 33.7*, Cycloheximide cs 26.9*, Pf growth 48h 78.9%, AMA1-RON2 inh -3.2%, Pf growth 96h 11.5% and HCV inhibitor inconclusive.
Screening COc1ccccc1N(CC(O)CN1CCC(C)CC1)S(=O)(=O)c1ccccc1 (stereo unspecified) returned Shiga inhibitor 14.9, Cycloheximide cs 2.9, Pf growth 48h -2.6%, AMA1-RON2 inh -15.0%, Pf growth 96h inconclusive and HCV inhibitor -8.9%.
Screening O=C(N1CCc2ccc(S(=O)(=O)N3CCN(S(=O)(=O)c4ccc5c(c4)OCCO5)CC3)cc2C1)C(F)(F)F returned Shiga inhibitor 6.4 and Cycloheximide cs 7.7.
Screening Cn1cc(S(=O)(=O)N2CCCC2)cc1C(=O)NCCc1ccccc1 returned Shiga inhibitor 17.5, Cycloheximide cs 11.5*, Pf growth 48h -12.7%, AMA1-RON2 inh 8.3%, Pf growth 96h 2.62µM* and HCV inhibitor inconclusive.
Screening O=C(N/N=C/c1ccccc1F)NC12CC3CC(CC(C3)C1)C2 returned Shiga inhibitor 54.0*, Cycloheximide cs 33.0*, Pf growth 48h 35.1%, AMA1-RON2 inh -7.9%, Pf growth 96h inconclusive and HCV inhibitor -27.2%.
CCc1ccc(OCCNc2cc(N3CCNC(C)C3)ccc2[N+](=O)[O-])cc1 (stereo unspecified) was read as Pf growth 48h 4.65µM*, AMA1-RON2 inh -28.0%, Pf growth 96h inconclusive and HCV inhibitor 14.1µM*.
`CCc1nnc(NC(=O)CSc2nc3c(C)cccc3[nH]2)s1` gave Shiga inhibitor -4.9, Cycloheximide cs 0.8, Pf growth 48h -12.0%, AMA1-RON2 inh 1.2%, Pf growth 96h 1.7% and HCV inhibitor 10.7%.
For CCN1C(=O)/C(=C/C=C2/SCCN2C)SC1=S the results were Shiga inhibitor 78.0*, Cycloheximide cs 58.9*, Pf growth 48h 124.4%, AMA1-RON2 inh -4.8%, Pf growth 96h 232.6% and HCV inhibitor 0.1%.
Cc1ccsc1C(=O)OCC(=O)N1CCc2ccccc2C1 was read as Shiga inhibitor 115.1*, Cycloheximide cs 45.2*, Pf growth 48h 408.8%, AMA1-RON2 inh -1.2%, Pf growth 96h 479.6% and HCV inhibitor -11.5%.
Screening COc1ccccc1Nc1nc(-c2ccccc2O)nc2ccccc12 returned Shiga inhibitor -4.8, Cycloheximide cs -3.5, Pf growth 48h inconclusive, AMA1-RON2 inh -0.1%, Pf growth 96h inconclusive and HCV inhibitor 3.98µM*.
CC(=O)Nc1ccc(NC(=O)C(C)OC(=O)C2(c3ccccc3F)CCCC2)cc1 (stereo unspecified) was read as Pf growth 48h 8.28µM*, AMA1-RON2 inh 0.4%, Pf growth 96h 11.7µM* and HCV inhibitor inconclusive.
CC1CCN(C(=O)COC(=O)Cc2ccc(Br)cc2)CC1 was read as Shiga inhibitor -3.8, Cycloheximide cs 34.6*, Pf growth 48h 11.0%, AMA1-RON2 inh -7.0%, Pf growth 96h 30.3% and HCV inhibitor 25.5%.
For Fc1ccc(NC(=S)NNc2ncc(C(F)(F)F)cc2Cl)c(F)c1 the results were Shiga inhibitor 47.5*, Cycloheximide cs 21.4, Pf growth 48h 9.28µM*, AMA1-RON2 inh 5.6%, Pf growth 96h 10.4µM* and HCV inhibitor 22.4µM*.
Screening Cn1cccc1/C=N/NC(=O)Cc1cccs1 returned Shiga inhibitor 49.4*, Cycloheximide cs 10.8, Pf growth 48h 42.3%, AMA1-RON2 inh -21.3%, Pf growth 96h 21.6% and HCV inhibitor 22.0%.
`Cc1nc([N+](=O)[O-])cn1CC(=O)c1ccc(Br)cc1` gave Pf growth 48h 4.0%, AMA1-RON2 inh -17.4%, Pf growth 96h 84.8% and HCV inhibitor 2.4%.
For COc1ccc(-c2nc3ccccn3c2NCc2ccc3c(c2)OCO3)cc1 the results were Shiga inhibitor 49.4*, Cycloheximide cs 22.3*, Pf growth 48h 36.3%, AMA1-RON2 inh inconclusive, Pf growth 96h -84.7% and HCV inhibitor -20.6%.
`CC1(C)Cc2c(cnn2-c2ccc(F)cc2)C(NC(=O)c2ccc(=O)oc2)C1` (stereo unspecified) gave Shiga inhibitor 57.2, Cycloheximide cs 22.4*, Pf growth 48h inconclusive, AMA1-RON2 inh -1.8% and Pf growth 96h inconclusive.
For CCOc1ccc(CCNS(=O)(=O)c2cc3c(cc2C)NC(=O)CO3)cc1OCC the results were Shiga inhibitor -1.8, Cycloheximide cs -2.5, Pf growth 48h -5.3%, AMA1-RON2 inh 4.3%, Pf growth 96h inconclusive and HCV inhibitor -24.6%.
For O=C(CCS(=O)(=O)c1ccc(Br)cc1)N1CCCCCC1 the results were Shiga inhibitor 13.4, Cycloheximide cs 11.2, Pf growth 48h 37.5%, AMA1-RON2 inh 10.8%, Pf growth 96h 0.0% and HCV inhibitor 3.5%.
Screening CC(C)CNC(=O)c1cc(=O)[nH]c2ccc(S(=O)(=O)Nc3ccc(F)cc3)cc12 returned Shiga inhibitor -10.0, Cycloheximide cs -3.3, Pf growth 48h 9.0%, AMA1-RON2 inh 42.0%, Pf growth 96h 0.1% and HCV inhibitor inconclusive.
For COc1ccc(N=c2ssnc2Cl)cc1 the results were Shiga inhibitor 36.9*, Cycloheximide cs 17.6*, Pf growth 48h 30.5%, AMA1-RON2 inh 2.9%, Pf growth 96h 15.7% and HCV inhibitor 3.0%.
Screening COc1ccc(CCNC(=O)c2cc(-c3ccccc3)on2)cc1OC returned Shiga inhibitor 9.7, Cycloheximide cs 4.1, Pf growth 48h -1.9%, AMA1-RON2 inh -4.1% and HCV inhibitor 7.5%.
For CC(C)Cc1ccc(-c2cc3nc(NCCOc4ccccc4)ccn3n2)cc1 the results were AMA1-RON2 inh 9.8%.
For Nc1nc(N)c2cc(S(=O)(=O)c3ccc4ccccc4c3)ccc2n1 the results were AMA1-RON2 inh 4.2%.

Screening results (PubChem)
